# Results reported in PubChem BioAssay (NCATS).
# Records with an inconclusive call do not appear. A call without a number means that no potency is given here. A number with no mark means an inactive call. Activity calls are given as the source filed them. Calls follow the shape of the dose curve; as a rule, active = well fitted activation curve with a large enough effect; inconclusive = small, poorly fitted or top-dose-only effect; inactive = flat fitted curve, though single readings scatter. *1 amine or outer side, *2 acyl side, *3 side chain or, on linkers, in order; H or OH if unused. Where a SMILES comes first, the peptide text is derived from it. [ ]: non-standard residue; d: D form. X13 = O=C(C(CC(O)CO)O[*:1])[*:2]; NMeV = CN[CH](C(=O)O)C(C)C; NMeA = CN[CH](C)C(=O)O; βAla = NCCC(=O)O
# Assay: Primary redox qHTS assay for identification of artifact compounds. (AID 1845223)
# Conditions: Amplex Red/HRP redox cycling with DTT, fluorescence; series mostly up to 53.8 µM
# Procedure, shortened: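 Redox-cycling detection via DTT (250 uM final) oxidation coupled to Amplex Red (25 uM)/HRP (250 mU/mL) in HBSS. 15 min preincubation plus 30 min after DTT, room temperature. Ex/Em 525/598 nm; 4-parameter Hill fit against DMSO and 10 uM DA3003.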
Structure (SMILES),Potency,redox activity (% of DA3003)
CC1(C)CCCC2(C)c3c4c(c(=O)oc(=O)c3=CCC12)=CCC1C(C)(C)CCCC41C (centres undefined),inactive,–
C=C1CCC2C(C)(C(=O)O)CCCC2(C)C1CC/C(C)=C\CO (centres undefined),inactive,–
COC(=O)C1=C[C@@H](O)[C@@H](O)[C@H](O[C@@H]2O[C@H](CO)[C@@H](O)[C@H](O)[C@H]2OC(=O)/C=C/c2ccccc2)C1,inactive,–
CC12CC34CC(O)C5C(CO)(CO)CC(=O)CC5(C)C3CC1C2C4 (centres undefined),inactive,–
N#Cc1cccc(-c2nc(-c3cccnc3)no2)c1,inactive,–
CC1=CCC2C(C)(C)CCCC2(C)C1CC12OC1C(O)C(CO)=CC2O (centres undefined),inactive,–
CC(=O)OC1C(CO)OC(O[C@H]2[C@H](OC(=O)[C@]34CCC(C)(C)C[C@H]3C3=CCC5[C@@]6(C)CC[C@H](O[C@@H]7O[C@H](C(=O)O)[C@@H](O)[C@H](O[C@@H]8OC[C@@H](O)[C@H](O)[C@H]8O)[C@H]7O[C@@H]7O[C@H](CO)[C@H](O)[C@H](O)[C@H]7O)[C@@](C)(C=O)C6CC[C@@]5(C)[C@]3(C)C[C@H]4O)O[C@H](C)[C@H](OC3OC(C)C(OC4OCC(O)C(O)C4O)C(O)C3O)[C@@H]2O)C(O)C1O (some centres undefined),–,3.62% [at 11.5 µM]
COC(=O)C1=COC(OC2OC(CO)C(O)C(O)C2O)C2C(C)CC(=O)C12O (centres undefined),inactive,–
COC(=O)[C@]1(Cc2ccc(O)c(CC=C(C)C)c2)OC(=O)C(O)=C1c1ccc(O)cc1,inactive,–
O=C(O)CC1(O)C(=O)Nc2ccccc21 (centres undefined),inactive,–
CCC(=O)OCC(=O)[C@@]1(OC(=O)CC)[C@@H](C)C[C@H]2[C@@H]3CCC4=CC(=O)C=C[C@]4(C)[C@@]3(F)[C@@H](O)C[C@@]21C,inactive,–
CC(=O)OC[C@]12[C@@H](OC(=O)c3ccoc3)C[C@@H]3[C@@H](OC(C)=O)[C@]1(OC3(C)C)[C@@](C)(O)C[C@H](OC(=O)c1ccoc1)[C@@H]2OC(=O)c1ccoc1,inactive,–
CCNC(=O)OC1CCN(c2nncc3cc(OC)c(OC)cc23)CC1,inactive,–
COc1ccc(O[C@@H]2O[C@H](CO)[C@@H](O)[C@H](O)[C@H]2O)cc1OC,inactive,–
CC(C)C(NC(=O)c1ccc(O)cc1)C(=O)N1CCCC1C(=O)Nc1c(O)cccc1C(=O)O (centres undefined),inactive,–
CC(/C=C/C=C(\C)C(=O)O[C@@H]1O[C@H](CO[C@@H]2O[C@H](CO)[C@@H](O)[C@H](O)[C@H]2O)[C@@H](O)[C@H](O)[C@H]1O)=C\C=C\C=C(C)\C=C\C=C(/C)C(=O)O[C@@H]1C[C@](O)(C(=O)O)C[C@@H](O)[C@H]1OC(=O)/C=C/c1ccc(O)c(O)c1,–,-7.98% [at 11.5 µM]
O=C(O)c1ccnc2cc(C(OCC3CCC(F)(F)CC3)c3ccccc3Cl)[nH]c12 (centres undefined),inactive,–
CC(C)[C@@](O)(c1ccc2cc(OC(F)F)c(OC(F)F)cc2c1)c1cn[nH]n1,inactive,–
COc1cc(CC2COC(c3ccc(OC4OC(CO)C(O)C(O)C4O)c(OC)c3)C2CO)ccc1O (centres undefined),inactive,–
CCC(C)C1NC(=O)C2CCCN2C(=O)C(CC(O)CO)OC(=O)CCNC(=O)C(C)N(C)C(=O)C(C(C)C)N(C)C1=O (centres undefined) (cyclo([X13]PI[NMeV][NMeA][βAla]); configuration not given here),inactive,–

Structure (SMILES),Potency,redox activity (% of DA3003)
C/C(=C\CCC(C)(C)O)CCO[C@@H]1O[C@H](CO[C@@H]2O[C@@H](C)[C@H](O)[C@@H](O)[C@H]2O)[C@@H](O)[C@H](O)[C@H]1O,inactive,–
NC1=NC2(c3cc(NC(=O)c4ccc(F)cn4)ccc3F)COCC2CS1 (centres undefined),inactive,–
COc1ccc(S(=O)(=O)Nc2nc(-c3cccc([N+](=O)[O-])c3)cs2)cc1OC,inactive,–
COc1cc2c(cc1O)C(c1ccc(O)cc1)C(C)C(C)C2 (centres undefined),inactive,–
CC(C)=C1CC2[C@](C)(CC[C@@H](OC(=O)C3(C)OC3C)[C@@]2(C)O)CC1=O (some centres undefined),inactive,–
CC1(C)[C@@H]2CC=C(CO[C@@H]3O[C@H](CO[C@@H]4OC[C@H](O)[C@H](O)[C@H]4O)[C@@H](O)[C@H](O)[C@H]3O)[C@H]1C2,inactive,–
Cc1ccccc1NC(=O)Nc1ccc(CN2C(=O)N([C@@H](CC(C)C)C(=O)N[C@@H](CC(=O)O)c3ccccc3)C(=O)C2(C)C)cc1,inactive,–
C[C@@H](CC[C@@H]1[C@@]2(C)CCCC(C)(C)C2CC[C@@]1(C)O)CC(=O)O (some centres undefined),inactive,–
Cc1ccc(COC(=O)N2CC[C@@H](CNc3ncccn3)[C@@H](F)C2)cc1,inactive,–
Cc1c(-c2ccc3c(c2)OCO3)oc2ccc(C(O)C(C)O)cc12 (centres undefined),inactive,–
COc1ccc2c(c1)N1C(=O)C[C@@]34C=CC[N@+]5([O-])CC[C@H]2[C@H](CC3)[C@@]145,inactive,–
O=C(NC1CCN(CC(F)(F)F)CC1)c1ccc(-c2cccc(F)c2)nc1,inactive,–
COc1cc(/C=C/C(=O)O[C@@H]2C[C@@](O)(C(=O)O)C[C@@H](O)[C@@H]2O)ccc1O,inactive,–
O=C(O)c1ccnc(-c2cc(C(=O)NCCc3ccccc3)ccn2)c1,inactive,–
CC1(C)C2CCC1(C)C(OC(=O)C(O)(CC(=O)O)CC(=O)O)C2 (centres undefined),inactive,–
CC(=O)OC1C(O)C(C)(O)C(/C=C/C(=O)O)C2(C)CCCC(C)(C)C12 (centres undefined),inactive,–
CC1OC(O[C@@H]2[C@H](O)[C@@H](OC3OC(CO)C(O)C(O)C3O)[C@H](OC(=O)[C@]34CCC(C)(C)C[C@H]3C3=CCC5[C@@]6(C)CC[C@H](O[C@@H]7O[C@H](C(=O)O)[C@@H](O)[C@H](O[C@@H]8OC[C@@H](O)[C@H](O)[C@H]8O)[C@H]7O[C@@H]7O[C@H](CO)[C@H](O)[C@H](O)[C@H]7O)[C@@](C)(C=O)C6CC[C@@]5(C)[C@]3(C)C[C@H]4O)O[C@@H]2C)C(O)C(O)C1OC1OCC(O)C(O)C1O (some centres undefined),–,-1.5% [at 6.41 µM]
CC(C)(OC1OC(CO)C(O)C(O)C1O)C1CCC(O)(CO)C2CC(=O)C(C)(O)C2C1 (centres undefined),inactive,–
C=CCc1ccc(O[C@@H]2O[C@H](CO)[C@@H](O)[C@H](O)[C@H]2O)c(O[C@@H]2O[C@H](CO)[C@@H](O)[C@H](O)[C@H]2O)c1,inactive,–
